# From the supplement of paper PMC4022240
# ± gives the standard deviation.
# T1: HaloTag-ATRX ADD domain (163-292)
# T1 chain: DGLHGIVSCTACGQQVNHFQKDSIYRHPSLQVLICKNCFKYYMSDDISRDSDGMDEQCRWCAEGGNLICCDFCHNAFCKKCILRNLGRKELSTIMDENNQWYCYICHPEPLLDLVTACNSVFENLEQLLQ
# How the values were obtained:
# Experiment in all cases: peptide microarray binding signal (635 nm), min-max normalized on array (fraction of array maximum); higher = stronger binding
# Settings in all cases: peptide region: H2A 1-13
# [1] = target: T1, HaloTag-ATRX ADD domain (163-292)
# Description: (§1)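 Histone 13-mer peptides were synthesized as cellulose conjugates with a C-terminal 20-atom PEG linker and printed in triplicate on nitrocellulose. The sequence given is the unmodified backbone; PTMs (Kme1/2/3, Kac, Sph/Tph, Rme/Rme2a/Rme2s, Rcit) are listed in the label and the 'peptide modifications' condition. Slides were probed at 4 °C for 1 h with biotin-labelled (HQ)5-HaloTag reader fusions (ATRX-ADD, ING2-PHD) then streptavidin-Alexa647, or with rabbit histone antibodies then anti-rabbit Alexa647. The mean 635 nm signal of the triplicate spots was scaled 0-1 between the lowest and highest values on each array.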
# [2] = target: HaloTag-ING2 PHD (mouse Ing2 200-280)
# Description: as §1
# [3] = target: anti-H3K4me3 antibody ab8580
# Description: as §1
# [4] = target: anti-H3K9me3 antibody ab8898
# Description: as §1
# [5] = binder concentration: 1:2,000 dilution
# [6] = binder concentration: 1:10,000 dilution
# [7] = peptide modifications: H2AK5ac H2AK9ac, binder concentration: 1:2,000 dilution
# [8] = peptide modifications: H2AK5ac H2AK9ac, binder concentration: 1:10,000 dilution
# [9] = peptide modifications: H2AK5ac, binder concentration: 1:2,000 dilution
# [10] = peptide modifications: H2AK5ac, binder concentration: 1:10,000 dilution
# [11] = peptide modifications: H2AK9ac, binder concentration: 1:2,000 dilution
# [12] = peptide modifications: H2AK9ac, binder concentration: 1:10,000 dilution
# [13] = peptide modifications: H2AR3cit H2AK5ac, binder concentration: 1:2,000 dilution
# [14] = peptide modifications: H2AR3cit H2AK5ac, binder concentration: 1:10,000 dilution
# [15] = peptide modifications: H2AR3cit, binder concentration: 1:2,000 dilution
# [16] = peptide modifications: H2AR3cit, binder concentration: 1:10,000 dilution
# [17] = peptide modifications: H2AR3me1, binder concentration: 1:2,000 dilution
# [18] = peptide modifications: H2AR3me1, binder concentration: 1:10,000 dilution
# [19] = peptide modifications: H2AR3me1 H2AK5ac, binder concentration: 1:2,000 dilution
# [20] = peptide modifications: H2AR3me1 H2AK5ac, binder concentration: 1:10,000 dilution
# [21] = peptide modifications: H2AR3me2a H2AK5ac, binder concentration: 1:2,000 dilution
# [22] = peptide modifications: H2AR3me2a H2AK5ac, binder concentration: 1:10,000 dilution
# [23] = peptide modifications: H2AR3me2a, binder concentration: 1:2,000 dilution
# [24] = peptide modifications: H2AR3me2a, binder concentration: 1:10,000 dilution
binder,measurement,setting,value
SGRGKQGGKARAK [H2A 1-13 S G R G K Q G G K A R A K],peptide microarray binding signal,[1]; binder concentration: 50 nM,0.00364 ± 0.00013
same,peptide microarray binding signal,[1]; binder concentration: 500 nM,0.00819 ± 0.00076
same,peptide microarray binding signal,[2]; binder concentration: 10 nM,0.00298 ± 3.3e-05
same,peptide microarray binding signal,[2]; binder concentration: 100 nM,0.00446 ± 7.4e-05
same,peptide microarray binding signal,[3]; [5],0.00034 ± 6.1e-06
same,peptide microarray binding signal,[3]; [6],0.000571 ± 1.1e-05
same,peptide microarray binding signal,[4]; [5],0.000242 ± 6.7e-06
same,peptide microarray binding signal,[4]; [6],0.000404 ± 4.4e-06
SGRGKQGGKARAK [H2A 1-13 S G R G Kac Q G G Kac A R A K],peptide microarray binding signal,"[1]; peptide modifications: H2AK5ac H2AK9ac, binder concentration: 50 nM",0.00382 ± 4.6e-05
same,peptide microarray binding signal,"[1]; peptide modifications: H2AK5ac H2AK9ac, binder concentration: 500 nM",0.00743 ± 0.00068
same,peptide microarray binding signal,"[2]; peptide modifications: H2AK5ac H2AK9ac, binder concentration: 10 nM",0.00281 ± 0.00011
same,peptide microarray binding signal,"[2]; peptide modifications: H2AK5ac H2AK9ac, binder concentration: 100 nM",0.00815 ± 0.00019
same,peptide microarray binding signal,[3]; [7],0.00109 ± 0.00019
same,peptide microarray binding signal,[3]; [8],0.000571
same,peptide microarray binding signal,[4]; [7],0.000227 ± 4.1e-06
same,peptide microarray binding signal,[4]; [8],0.000519 ± 5.6e-06
SGRGKQGGKARAK [H2A 1-13 S G R G Kac Q G G K A R A K],peptide microarray binding signal,"[1]; peptide modifications: H2AK5ac, binder concentration: 50 nM",0.00288 ± 4.3e-05
same,peptide microarray binding signal,"[1]; peptide modifications: H2AK5ac, binder concentration: 500 nM",0.0061 ± 0.00049
same,peptide microarray binding signal,"[2]; peptide modifications: H2AK5ac, binder concentration: 10 nM",0.00239 ± 2.4e-05
same,peptide microarray binding signal,"[2]; peptide modifications: H2AK5ac, binder concentration: 100 nM",0.005528 ± 4.3e-05
same,peptide microarray binding signal,[3]; [9],0.000378 ± 1e-05
same,peptide microarray binding signal,[3]; [10],0.000399
same,peptide microarray binding signal,[4]; [9],0.000227 ± 4.1e-06
same,peptide microarray binding signal,[4]; [10],0.000577 ± 6.2e-06
SGRGKQGGKARAK [H2A 1-13 S G R G K Q G G Kac A R A K],peptide microarray binding signal,"[1]; peptide modifications: H2AK9ac, binder concentration: 50 nM",0.00348 ± 0.0001
same,peptide microarray binding signal,"[1]; peptide modifications: H2AK9ac, binder concentration: 500 nM",0.00619 ± 0.00024
same,peptide microarray binding signal,"[2]; peptide modifications: H2AK9ac, binder concentration: 10 nM",0.00251 ± 0.00014
same,peptide microarray binding signal,"[2]; peptide modifications: H2AK9ac, binder concentration: 100 nM",0.00638 ± 0.00045
same,peptide microarray binding signal,[3]; [11],0.000547 ± 2.3e-05
same,peptide microarray binding signal,[3]; [12],0.000399
same,peptide microarray binding signal,[4]; [11],0.000227
same,peptide microarray binding signal,[4]; [12],0.00075 ± 1.6e-05
SGRGKQGGKARAK [H2A 1-13 S G Rcit G Kac Q G G K A R A K],peptide microarray binding signal,"[1]; peptide modifications: H2AR3cit H2AK5ac, binder concentration: 50 nM",0.00389 ± 0.00015
same,peptide microarray binding signal,"[1]; peptide modifications: H2AR3cit H2AK5ac, binder concentration: 500 nM",0.00481 ± 0.00026
same,peptide microarray binding signal,"[2]; peptide modifications: H2AR3cit H2AK5ac, binder concentration: 10 nM",0.00519 ± 0.00013
same,peptide microarray binding signal,"[2]; peptide modifications: H2AR3cit H2AK5ac, binder concentration: 100 nM",0.00567 ± 0.00026
same,peptide microarray binding signal,[3]; [13],0.001 ± 3.7e-05
same,peptide microarray binding signal,[3]; [14],0.0016
same,peptide microarray binding signal,[4]; [13],0.000634 ± 9.9e-06
same,peptide microarray binding signal,[4]; [14],0.0015 ± 4.4e-05
SGRGKQGGKARAK [H2A 1-13 S G Rcit G K Q G G K A R A K],peptide microarray binding signal,"[1]; peptide modifications: H2AR3cit, binder concentration: 50 nM",0.00257 ± 6.9e-05
same,peptide microarray binding signal,"[1]; peptide modifications: H2AR3cit, binder concentration: 500 nM",0.00614 ± 6.4e-05
same,peptide microarray binding signal,"[2]; peptide modifications: H2AR3cit, binder concentration: 10 nM",0.00137 ± 3.3e-05
same,peptide microarray binding signal,"[2]; peptide modifications: H2AR3cit, binder concentration: 100 nM",0.00262 ± 0.0002
same,peptide microarray binding signal,[3]; [15],0.000245 ± 2.6e-06
same,peptide microarray binding signal,[3]; [16],0.000514 ± 5.5e-06
same,peptide microarray binding signal,[4]; [15],0.000181
same,peptide microarray binding signal,[4]; [16],0.000404 ± 4.4e-06
SGRGKQGGKARAK [H2A 1-13 S G Rme G K Q G G K A R A K],peptide microarray binding signal,"[1]; peptide modifications: H2AR3me1, binder concentration: 50 nM",0.00254 ± 4.9e-05
same,peptide microarray binding signal,"[1]; peptide modifications: H2AR3me1, binder concentration: 500 nM",0.005096 ± 3.3e-05
same,peptide microarray binding signal,"[2]; peptide modifications: H2AR3me1, binder concentration: 10 nM",0.00286 ± 0.00013
same,peptide microarray binding signal,"[2]; peptide modifications: H2AR3me1, binder concentration: 100 nM",0.004039 ± 3.4e-05
same,peptide microarray binding signal,[3]; [17],0.000491 ± 9.7e-06
same,peptide microarray binding signal,[3]; [18],0.000514 ± 5.5e-06
same,peptide microarray binding signal,[4]; [17],0.000181
same,peptide microarray binding signal,[4]; [18],0.000404 ± 8.8e-06
SGRGKQGGKARAK [H2A 1-13 S G Rme G Kac Q G G K A R A K],peptide microarray binding signal,"[1]; peptide modifications: H2AR3me1 H2AK5ac, binder concentration: 50 nM",0.00467 ± 0.00064
same,peptide microarray binding signal,"[1]; peptide modifications: H2AR3me1 H2AK5ac, binder concentration: 500 nM",0.00424 ± 0.00012
same,peptide microarray binding signal,"[2]; peptide modifications: H2AR3me1 H2AK5ac, binder concentration: 10 nM",0.002507 ± 1.4e-05
same,peptide microarray binding signal,"[2]; peptide modifications: H2AR3me1 H2AK5ac, binder concentration: 100 nM",0.00305 ± 0.00059
same,peptide microarray binding signal,[3]; [19],0.000434 ± 2.9e-05
same,peptide microarray binding signal,[3]; [20],0.000571
same,peptide microarray binding signal,[4]; [19],0.000242 ± 6.7e-06
same,peptide microarray binding signal,[4]; [20],0.000634
SGRGKQGGKARAK [H2A 1-13 S G Rme2a G Kac Q G G K A R A K],peptide microarray binding signal,"[1]; peptide modifications: H2AR3me2a H2AK5ac, binder concentration: 50 nM",0.00354 ± 0.00011
same,peptide microarray binding signal,"[1]; peptide modifications: H2AR3me2a H2AK5ac, binder concentration: 500 nM",0.00657 ± 0.00029
same,peptide microarray binding signal,"[2]; peptide modifications: H2AR3me2a H2AK5ac, binder concentration: 10 nM",0.00352 ± 5e-05
same,peptide microarray binding signal,"[2]; peptide modifications: H2AR3me2a H2AK5ac, binder concentration: 100 nM",0.00454 ± 0.00022
same,peptide microarray binding signal,[3]; [21],0.0005474 ± 5.3e-06
same,peptide microarray binding signal,[3]; [22],0.00137 ± 1.3e-05
same,peptide microarray binding signal,[4]; [21],0.000468 ± 9e-06
same,peptide microarray binding signal,[4]; [22],0.00104 ± 1.1e-05
SGRGKQGGKARAK [H2A 1-13 S G Rme2a G K Q G G K A R A K],peptide microarray binding signal,"[1]; peptide modifications: H2AR3me2a, binder concentration: 50 nM",0.005172 ± 5e-05
same,peptide microarray binding signal,"[1]; peptide modifications: H2AR3me2a, binder concentration: 500 nM",0.0126 ± 0.00024
same,peptide microarray binding signal,"[2]; peptide modifications: H2AR3me2a, binder concentration: 10 nM",0.00382 ± 0.0003
same,peptide microarray binding signal,"[2]; peptide modifications: H2AR3me2a, binder concentration: 100 nM",0.0113 ± 0.00033
same,peptide microarray binding signal,[3]; [23],0.00119 ± 9.3e-05
same,peptide microarray binding signal,[3]; [24],0.00143 ± 2.4e-05
same,peptide microarray binding signal,[4]; [23],0.000483 ± 1.2e-05
same,peptide microarray binding signal,[4]; [24],0.00075 ± 7.9e-06
